Screening data as filed in PubChem BioAssay.
SW480 rereplic – A quantitative high throughput screen for small molecules that induce DNA re-replication in SW480 colon adenocarcinoma cells | hit rate 1.8% among 340,000 | Potency, µM (top dose mostly 46.1 µM), without a hit: top-dose re-replication activation, most hits filed as activators | SW480 DNA re-replication, Hoechst DNA content imaging, 48 h; further: potency means the concentration at half of the fitted maximal effect; % of control where 0% means no effect; nearly all actives have a fitted effect of over 55% in size
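Compounds, transferred as 23 nL by pin tool, were incubated with cells for 48 hr; DNA content per nucleus was then quantified by Hoechst staining and fluorescence plate imaging.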
MCF10A rerep – A quantitative high throughput screen for small molecules that induce DNA re-replication in MCF 10a normal breast cells. MCF 10A DNA re-replication, Hoechst nuclear intensity, 48 h. Potency, µM (highest dose often 46.1 µM), inactives show at the top dose activity, positive = re-replication, hits mostly activators. hit rate 2.9% among 350,000; further: potency means the concentration at half of the fitted maximal effect; % of control where 0% means no effect; nearly all actives have a fitted effect of over 50% in size
KB-V1 MDR tox – qHTS assay for MDR1-selective chemotherapeutics: Primary screen using the drug-selected MDR subline cells KB-V1. hit rate 3.4% among 400,000. Potency, µM (highest dose often 46.1 µM), actives largely listed as cytotoxic. KB-V1 MDR cells viability, CellTiter-Glo, 72 h; further: potency means the concentration at half of the fitted maximal effect; on the % scale 0 is the no-effect control and ±100 the full control effect; nearly all actives have a fitted effect of over 60% in size
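Following 72 h at 37 degrees C with compound, KB-V1 cell viability was read by CellTiter-Glo luminescence, medium being phenol-red-free DMEM plus 10% FBS; concentration-response parameters came from normalized, curve-fitted qHTS data.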
Giardia kill – Small Molecules that selectively kill Giardia lamblia: qHTS | Giardia lamblia trophozoite viability | activity change, % at 7.66 µM, hits read low | hit rate 0.15% among 340,000; in the data active means activity change below about -80%; inconclusive means between about -30% and that limit;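 further: parasites exposed to compound for two days anaerobically before the ATP read; on the % scale 0 is the no-effect control and ±100 the full control effect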
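Killing of trophozoites was scored by loss of ATP luminescence after a 48 hrs anaerobic exposure to compounds at 37 deg C, using 100 cells per well.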
KB-3-1 tox – qHTS assay for MDR1-selective chemotherapeutics: Primary screen using the parental adenocarcinoma cell KB-3-1; KB-3-1 viability, CellTiter-Glo ATP luminescence, 72 h; Potency, µM (top dose mostly 46.1 µM), actives largely listed as cytotoxic; hit rate 1.4% among 400,000; AID 1347075, 2019; further: potency means the concentration at half of the fitted maximal effect; on the % scale 0 is the no-effect control and ±100 the full control effect; nearly all actives have a fitted effect of over 60% in size
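Cytotoxicity measured as CellTiter-Glo luminescence after 72 h at 37 C. Compound titrations were pinned onto drug-naive KB-3-1 parental adenocarcinoma cells grown in DMEM with 10% FBS, and normalized data fitted to concentration-response curves.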
ASM inhibitor – Inhibitors of Secretory Acid Sphingomyelinase (S-ASM): qHTS; hit rate 0.006% among 340,000; AID 504937, 2011; placental ASM, HMU-PC fluorogenic substrate, 60 min; Potency, µM (top dose mostly 57.5 µM), for inactives: top-dose activity change, negative = inhibition, most hits filed as inhibitors; further: potency means the concentration at half of the fitted maximal effect
Target sequence (P17405 47-631 limits assumed): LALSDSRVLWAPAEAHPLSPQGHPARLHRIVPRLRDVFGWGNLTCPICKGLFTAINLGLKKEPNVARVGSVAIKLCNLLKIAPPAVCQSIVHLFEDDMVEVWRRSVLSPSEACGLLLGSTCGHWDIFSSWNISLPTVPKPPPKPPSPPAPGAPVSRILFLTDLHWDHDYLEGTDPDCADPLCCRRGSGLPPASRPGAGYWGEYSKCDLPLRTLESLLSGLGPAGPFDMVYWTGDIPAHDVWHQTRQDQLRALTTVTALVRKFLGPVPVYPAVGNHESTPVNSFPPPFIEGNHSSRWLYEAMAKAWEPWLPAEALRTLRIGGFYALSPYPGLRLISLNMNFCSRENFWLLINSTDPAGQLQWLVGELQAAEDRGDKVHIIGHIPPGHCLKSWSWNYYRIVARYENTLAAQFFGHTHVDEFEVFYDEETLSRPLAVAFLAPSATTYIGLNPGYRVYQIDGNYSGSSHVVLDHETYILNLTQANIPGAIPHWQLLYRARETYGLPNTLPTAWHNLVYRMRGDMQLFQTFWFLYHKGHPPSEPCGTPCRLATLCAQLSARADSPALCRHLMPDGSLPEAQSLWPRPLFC
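Fluorescence read-out (Ex 386 nm, Em 447 nm) after stopping the reaction at pH 10. Enzyme: ASM from human placenta; substrate HMU-PC0, 9 uM final; 60 min, 37 °C. Compound preincubation 10 min, ambient temperature.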
* = called active by the depositor; i = inactive; ? = inconclusive; / = no result given; [ ] = another dose, or the depositor's remark. Only some compounds are listed: those with a hit (about 6.9% of all), similar ones and a draw of the others. Unless noted, the call rests on the fitted dose curve; in most records, active means well fitted curve in the direction sought with a large enough effect; inconclusive means small, poorly fitted or top-dose-only effect, or another doubt; inactive means no such curve, though single readings can be large; an effect the other way counts as inactive or inconclusive.

SMILES | SW480 rereplic | MCF10A rerep | KB-V1 MDR tox | Giardia kill | KB-3-1 tox | ASM inhibitor
C=C1CC(COc2cc(=O)oc3ccccc23)(c2ccccc2)OC1=O (centres undefined) | 28% | 2.6µM* | ? | -19 | 10µM* | -8%
Cc1ccccc1C(=O)N/N=C/c1ccccn1 | ? | 9% | 21µM* | -14 | ? | -1%
Cn1c(=O)cc(SCC(=O)Nc2ccc3c(c2)OCO3)c2ccccc21 | 3% | 13% | ? | 5 | i | -2%
Cc1cc(C)cc(NC(=O)C2CCCN(c3nnc(-n4c(C)ccc4C)s3)C2)c1 (centres undefined) | / | / | i | / | i | /
O=c1[nH]c(=O)c2[nH]c(=O)[nH]c2[nH]1 | -2% | 1% | / | / | / | /
CCn1c(=O)cc(SCC(=O)NCCc2cc(OC)ccc2OC)c2ccccc21 | / | / | ? | / | i | /
O=C(c1ccco1)N1CCN(C(=O)c2cnn(-c3ccc(F)cc3)c2-n2cccc2)CC1 | / | / | ? | / | i | /
CCOC(=O)c1sc(N2C(=O)c3oc4ccc(F)cc4c(=O)c3C2c2ccc(C)cc2)nc1C (centres undefined) | / | / | i | / | i | /
COC(=O)c1sccc1S(=O)(=O)N(CC(=O)NCc1ccc(C)cc1)c1ccccc1 | / | / | i | / | i | /
Cc1onc(-c2ccccc2Cl)c1C(=O)N1CCC(Cc2ccccc2)CC1 | -13% | ? | i | -13 | ? | -8%
O=C(c1ccccc1O)N1N=C(c2ccccc2)CC1(O)C(F)(F)F (centres undefined) | ? | 21µM* | i | 4 | i | -3%
Cc1cccc(N(CC(=O)NC(C)c2ccccc2)S(=O)(=O)c2ccccc2)c1C (centres undefined) | / | / | ? | / | 18µM* | /
CC(O)(c1cccnc1)c1nc(-c2ccc3ccccc3c2)cs1 (centres undefined) | / | / | 6.5µM* | / | ? | /
CCOC(=O)c1[nH]c2c(c1Cc1ccccc1)C(=O)CC(c1ccc(Cl)cc1)C2 (centres undefined) | / | / | ? | / | i | /
O=C(C1CCN(Cc2ccc(F)cc2)CC1)N(CCO)Cc1ccccc1 | -31% | 15% | i | 9 | i | -3%
C=CCn1c(SCC#N)nc2ccc(Cl)cc2c1=O | / | / | i | -3 | i | /
Cc1ccc2[nH]c(=O)c(CN(c3cccc(C)c3C)S(=O)(=O)c3ccccc3)cc2c1 | 21% | ? | ? | 7 | 6.5µM* | -10%
C[C@@H]1CN([C@H](C)CO)C(=O)c2cccc(NC(=O)NC3CCCCC3)c2O[C@@H]1CN(C)C(=O)Nc1ccc(C(F)(F)F)cc1 | ? | ? | i | 0 | ? | ?
CCOCCCN(C(=O)c1ccco1)C(C(=O)NC1CCCC1)c1cccc(OC)c1OC (centres undefined) | ? | -5% | 16µM* | -5 | i | 3%
Cc1ccc(-c2[nH]ncc2/C=N/n2c(COc3ccccc3)nc3ccccc3c2=O)cc1 | ? | 18µM* | ? | 0 | ? | -4%
COc1cc(C#N)ccc1OC(=O)C1CCN(C(=O)c2ccc(F)cc2)CC1 | -90% | -17% | i | -2 | i | 4%
Cc1cccc(Nc2nn3c(=O)c4cc5c(cc4nc3s2)OCO5)c1 | / | / | i | / | i | /
CCc1ccc(CC2S/C(=C(\C#N)C(C)=O)NC2=O)cc1 (centres undefined) | 20% | ? | 7.3µM* | 17 | ? | 3%
C/C(=N\Nc1cc(N2CCCCC2)nc(C)n1)c1ccc(Br)cc1 | ? | 12µM* | ? | ? | ? | -14%
CCCCCCC[n+]1ccc(/C=C/c2c[nH]c3ccccc23)cc1 | / | / | i | / | 0.41µM* | /
SMILES | SW480 rereplic | MCF10A rerep | KB-V1 MDR tox | Giardia kill | KB-3-1 tox | ASM inhibitor
NC(=O)c1ccc(Cn2c(C(=O)c3cc(Cl)c(N)c(Cl)c3)c3ccccc3[n+]2[O-])cc1 | ? | 12µM* | i | -1 | ? | -8%
O=C(Nc1cccc(Cl)c1)c1nc[nH]c1C(=O)NCCCCNC(=O)c1[nH]cnc1C(=O)Nc1cccc(Cl)c1 | -8% | 0% | ? | 5 | ? | 1%
O=C(Nc1nccs1)c1cnccn1 | -8% | 20% | i | 4 | i | 4%
CCC(=O)N1CCCc2cc(S(=O)(=O)N3CCC(C(=O)Nc4ccc(F)c(F)c4)CC3)ccc21 | / | / | i | / | i | /
O=C(CN1CCSC1=NCc1ccccc1)c1ccc(Cl)cc1 | -75% | -3% | 16µM* | -4 | i | 0%
O=C(CN1CCN(c2nc(-c3ccc(Cl)cc3)cs2)CC1)NCc1ccco1 | 11% | 9.2µM* | i | -22 | i | -7%
Cc1nn(-c2ccc(Cl)cc2)c(=O)c2ccccc12 | -12% | -5% | i | 2 | i | 1%
Clc1ccc(/C=C/c2nc3ccccc3[nH]2)cc1 | -4% | ? | i | ? | ? | 254%
Nc1c(C(=O)NCc2ccccc2)c2nc3ccccc3nc2n1CCCN1CCOCC1 | 18µM* | 18µM* | i | -8 | i | i
O=[N+]([O-])c1ccc2c(c1)/C(=C/c1ccc(C=S)cc1)C=C2 | / | / | i | / | i | /
CC(C)c1ccc(S(=O)(=O)/N=C2/C=C(Sc3ncn[nH]3)C(=O)c3ccccc32)cc1 | 10µM* | 3.3µM* | ? | -8 | i | -9%
COc1ccc(O)c(/C=N/NC(=O)c2ccc(OCc3cccc(Br)c3)cc2)c1 | 4.1µM* | ? | 3.3µM* | 9 | ? | 3%
N#CC(CC(=O)c1ccc(Cl)cc1)c1ccccc1 (centres undefined) | -3% | 1% | 16µM* | -1 | i | 1%
CCNC(=S)N1CCN(c2ccccn2)CC1 | 0% | -4% | i | -10 | i | 4%
CN(c1ccccc1)S(=O)(=O)c1cccc(NC(=O)CC(C)(C)C)c1 | 1% | -1% | 2.6µM* | 0 | i | 1%
CCc1nnc(NC(=O)[C@@H]2CCCN2C(=O)c2cccs2)s1 | / | / | ? | 1 | i | /
CCOc1ccc(-n2c(N)c(C(=O)NCc3ccco3)c3nc4ccccc4nc32)cc1 | ? | 13µM* | ? | 0 | i | i
